Screening data deposited in PubChem by Buhrlage Lab, Dana-Farber Cancer Institute and Novartis Institutes for BioMedical Research (Cambridge, Mass).
Most compounds without a hit are left out; they make up all but 11% or so of the library.
USP17 inh – inhibitors of human USP17 deubiquitinase; A8MUK1; purified USP17, Ub-rhodamine cleavage fluorescence, 3 h; inhibition, % at 50 µM; hit rate 6.5% among 47,000; AID 1645855
USP30 inh – human USP30 deubiquitinase inhibition; purified USP30, Ub-rhodamine cleavage fluorescence; inhibition, % at 25 µM; hit rate 5.3% among 47,000; AID 1645860
USP28 block – blocks human USP28 ubiquitin-rhodamine cleavage; Q96RU2; purified USP28, Ub-rhodamine cleavage fluorescence, 30 min; inhibition, % at 25 µM; hit rate 3% among 47,000
Target sequence (Q96RU2 whole entry, looked up): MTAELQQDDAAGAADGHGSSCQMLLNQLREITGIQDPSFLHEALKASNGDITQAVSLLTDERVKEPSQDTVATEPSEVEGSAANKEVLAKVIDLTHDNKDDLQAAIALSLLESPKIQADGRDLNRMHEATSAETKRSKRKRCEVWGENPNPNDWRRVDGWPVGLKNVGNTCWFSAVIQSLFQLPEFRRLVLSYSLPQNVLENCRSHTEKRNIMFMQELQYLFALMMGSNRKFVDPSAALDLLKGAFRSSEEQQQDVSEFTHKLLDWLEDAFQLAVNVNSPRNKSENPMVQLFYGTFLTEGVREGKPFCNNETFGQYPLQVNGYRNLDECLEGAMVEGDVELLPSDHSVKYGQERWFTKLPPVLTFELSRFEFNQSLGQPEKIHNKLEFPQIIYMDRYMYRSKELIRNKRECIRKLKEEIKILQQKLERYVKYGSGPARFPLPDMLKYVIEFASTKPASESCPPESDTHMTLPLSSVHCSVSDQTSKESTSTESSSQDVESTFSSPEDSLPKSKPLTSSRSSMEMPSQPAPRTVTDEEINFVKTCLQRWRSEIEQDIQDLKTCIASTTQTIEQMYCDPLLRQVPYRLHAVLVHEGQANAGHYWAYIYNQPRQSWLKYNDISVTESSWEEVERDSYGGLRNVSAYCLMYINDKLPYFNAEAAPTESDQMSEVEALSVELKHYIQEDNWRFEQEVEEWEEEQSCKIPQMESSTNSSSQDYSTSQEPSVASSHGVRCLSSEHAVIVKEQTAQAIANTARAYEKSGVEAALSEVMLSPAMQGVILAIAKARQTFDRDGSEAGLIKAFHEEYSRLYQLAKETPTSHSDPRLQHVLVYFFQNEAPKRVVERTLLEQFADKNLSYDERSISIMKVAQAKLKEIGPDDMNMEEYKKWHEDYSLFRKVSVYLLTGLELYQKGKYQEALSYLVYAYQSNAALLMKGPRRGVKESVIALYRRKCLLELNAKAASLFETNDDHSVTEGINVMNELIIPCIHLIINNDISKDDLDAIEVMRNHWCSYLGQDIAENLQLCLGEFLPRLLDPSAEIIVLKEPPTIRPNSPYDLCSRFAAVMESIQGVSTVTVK
OTUD3 inh – blocks human OTUD3 ubiquitin-rhodamine cleavage. purified OTUD3, Ub-rhodamine fluorescence, 2 h. AID 1645858. hit rate 0.7% among 47,000. Q5T2D3. inhibition, % at 25 µM
* marks the source's active call; other numbers are inactive results. Cut-off read from the data, not from the text of the source: active = inhibition above about 30%; inactive = the rest.

What do the screens show for `O=C(COC(=O)c1ccc(F)cc1)Nc1ccc2[nH]c(=O)[nH]c2c1`?
USP17 inh: 29.0; USP30 inh: 13.6; USP28 block: 23.3; OTUD3 inh: 9.7

How did COc1ccc(CNC(=O)CCc2ccc3nc(NC(=O)C(C)C)sc3c2)cc1 do in these assays?
USP17 inh: 10.5; USP30 inh: 32.9*; USP28 block: -0.1; OTUD3 inh: -0.2

What do the screens show for `COc1ccc(Cc2nnc(Nc3ccc(Cl)cc3)[nH]c2=O)cc1`?
USP17 inh: 4.6; USP30 inh: -27.9; USP28 block: -7.7; OTUD3 inh: 4.6

How did O=C(CCc1cccnc1)N1CCCC2(CCCN2CC2CCCC2)C1 (configuration not stated) do in these assays?
USP17 inh: 16.7; USP30 inh: 19.1; USP28 block: 23.2; OTUD3 inh: 3.8

What do the screens show for `NC(=O)c1ccc(Oc2ccc(Cl)cc2)nc1`?
USP17 inh: 32.0*; USP30 inh: 30.0; USP28 block: 37.0*; OTUD3 inh: 12.6

What do the screens show for `C=C1C=C(C)n2cc(CSc3nc4ccc(OCC)cc4[nH]3)nc2N1`?
USP17 inh: -0.6; USP30 inh: -7.5; USP28 block: 13.9; OTUD3 inh: -6.5

What do the screens show for `Cc1cccc(C)c1NC(=O)C(C)n1c(C)nc2onc(C)c2c1=O` (configuration not stated)?
USP30 inh: 43.4*; USP28 block: 0.0; OTUD3 inh: -5.5

What do the screens show for `O=C(NCc1ccc(Cl)cc1)c1cc2c(s1)-c1ccccc1OC2`?
USP17 inh: 87.5*; USP30 inh: 54.7*; USP28 block: 25.3; OTUD3 inh: 6.7

How did COc1ccc(NC(=O)[C@@H]2C=CCN2C(=O)C2CC2)cc1 do in these assays?
USP17 inh: 6.0; USP30 inh: 14.8; USP28 block: 1.8; OTUD3 inh: 13.8

How did COc1ccc(Cl)cc1NC(=O)Cn1c(=O)cc(C)c2c(C)nn(-c3ccccc3)c21 do in these assays?
USP17 inh: 56.1*; USP30 inh: 25.4; USP28 block: 10.1; OTUD3 inh: 13.1

What do the screens show for `COc1ccc(/C=C/C(=O)Nc2ccc(C)cn2)cc1`?
USP17 inh: 69.8*; OTUD3 inh: 0.9

How did CCn1nccc1C1CCCN1S(=O)(=O)c1cccc([N+](=O)[O-])c1 (configuration not stated) do in these assays?
USP17 inh: -29.6; USP30 inh: -15.9; USP28 block: -16.5; OTUD3 inh: 0.3

Results for CCOc1ccc(N2C(=O)c3ccccc3C2C(=O)NCc2ccccc2OC)cc1 (configuration not stated) ?
USP17 inh: 34.5*; USP30 inh: 51.8*; USP28 block: 13.8; OTUD3 inh: 17.5

Results for COc1ccc(CNC(=O)C(C)OC(=O)c2cc(-c3ccc(Br)cc3)nc3ccccc23)cc1 (configuration not stated) ?
USP17 inh: -11.8; USP30 inh: -21.8; USP28 block: -2.5; OTUD3 inh: -3.6

How did COc1ccc(-c2nc(-c3nnn(Cc4cccc(F)c4)c3C)no2)c(OC)c1 do in these assays?
USP17 inh: -4.9; USP30 inh: 31.7*; USP28 block: 41.7*; OTUD3 inh: 3.0

How did CCN(Cc1ccc(OC)cc1)Cc1cc(=O)c2cc(Cl)ccc2[nH]1 do in these assays?
USP17 inh: 20.0; USP30 inh: -9.7; USP28 block: -1.8; OTUD3 inh: 0.2

What do the screens show for `Cc1ccc(-n2nnc(C(=O)Nc3ccc(F)cc3)c2C)cc1C`?
USP17 inh: 0.1; USP30 inh: 14.3; USP28 block: 1.6; OTUD3 inh: -0.9

Results for COc1ccc(NC(=O)c2nnn(-c3cccc(C)c3)c2C)cc1 ?
USP17 inh: 14.2; USP30 inh: 20.9; USP28 block: 59.1*; OTUD3 inh: 19.1

How did CC(C)c1c(O)ccc2c1CCC1[C@@](C)(C=O)CCC[C@]21C (some centres not stated) do in these assays?
USP17 inh: 35.0*; USP30 inh: 18.3; USP28 block: 13.5; OTUD3 inh: 9.3

How did Cc1ccc(NC(=O)CCC(=O)Nc2ccc3nc(N4CCCCC4)cc(C)c3c2)c(Br)c1 do in these assays?
USP17 inh: 63.4*; USP30 inh: 34.2*; USP28 block: 17.6; OTUD3 inh: 10.3

Results for O=C(CNC(=O)c1cc2ccccc2[nH]1)Nc1ccc2c(c1)OCCO2 ?
USP17 inh: 50.5*; USP30 inh: 25.1; USP28 block: 18.1; OTUD3 inh: -0.4

Results for Cc1cc(F)ccc1NC(=O)c1cc(S(=O)(=O)N2CCCCCC2)cn1C ?
USP17 inh: -8.8; USP30 inh: -6.3; USP28 block: -4.5; OTUD3 inh: -3.0

What do the screens show for `O=[N+]([O-])c1cc(C(F)(F)F)ccc1NCCCCCO`?
USP17 inh: -17.0; USP30 inh: 0.6; USP28 block: 19.7; OTUD3 inh: 5.7

How did CC(C)(C)OC(=O)NCc1ccc(C(=O)Nc2ccc(CN3CCOCC3)cc2)cc1 do in these assays?
USP17 inh: -6.4; USP30 inh: -25.8; USP28 block: -8.8; OTUD3 inh: -9.2

How did Cc1ccc2nc(NC(=O)CSc3nnc(-c4ccncc4)n3C3CC3)sc2c1 do in these assays?
USP17 inh: 57.3*; USP30 inh: -24.8; USP28 block: -4.3; OTUD3 inh: -12.1

Results for O=C(NCc1cccnc1)C1CCN(S(=O)(=O)c2ccc3c(c2)CCCC3)CC1 ?
USP17 inh: 7.1; USP30 inh: 34.3*; USP28 block: 11.4; OTUD3 inh: 6.8

What do the screens show for `CCCc1nc2sc3c(NCc4ccco4)ncnc3c2c2c1CCC2`?
USP17 inh: -13.2; USP30 inh: -21.1; USP28 block: 80.2*; OTUD3 inh: -27.8

Results for c1ccc(-c2nc(CSc3nnc(C4CC4)n3-c3ccccc3)cs2)cc1 ?
USP17 inh: 5.5; USP30 inh: 8.6; USP28 block: 1.8; OTUD3 inh: 7.5

What do the screens show for `c1ccc(-c2ccc(-c3nc(-c4ccncc4)no3)cc2)cc1`?
USP17 inh: -3.1; USP30 inh: -18.9; USP28 block: -9.0; OTUD3 inh: -18.1

Results for CCOC(=O)N1CCN(S(=O)(=O)c2ccc(C(=O)Nc3ccc(Br)cc3)cc2)CC1 ?
USP17 inh: 87.8*; USP30 inh: 27.8; USP28 block: 7.7; OTUD3 inh: 23.1

What do the screens show for `Cc1cccc(C(=O)Nc2cc3c4c(c2)CC(=O)N4CCC3)c1`?
USP17 inh: -4.9; USP30 inh: -22.3; USP28 block: 36.9*; OTUD3 inh: -14.9

Results for Cc1nccn1CCCC(=O)N1CCCC(c2cc(=O)nc3n2CCC3)C1 (configuration not stated) ?
USP17 inh: 8.9; USP30 inh: 4.4; USP28 block: -4.2; OTUD3 inh: -3.5

What do the screens show for `O=C(Cn1cc(S(=O)(=O)c2ccc(F)cc2)c2ccccc21)N1CCCC1`?
USP17 inh: -3.2; USP30 inh: -22.0; USP28 block: -6.0; OTUD3 inh: -10.6

What do the screens show for `O=C1CC(C(=O)Nc2ccccc2Cl)n2nc(-c3ccccc3)cc2N1` (configuration not stated)?
USP17 inh: 71.7*; USP30 inh: 27.1; USP28 block: 8.9; OTUD3 inh: 13.0

How did Cc1ccc(NC(=O)Cc2nnc3cc(-c4nc(C)no4)ccn23)cc1 do in these assays?
USP17 inh: 12.6; USP30 inh: 68.5*; USP28 block: 42.4*; OTUD3 inh: 30.1*

How did COc1ccc(C(=O)Nc2cc(F)c3[nH]c(=O)ccc3c2)cc1 do in these assays?
USP17 inh: 38.8*; USP30 inh: 35.0*; USP28 block: 28.9; OTUD3 inh: 16.7
